Sampled rows, rich in hits. Any-hit rate of the full collection: about 0.5%.
AddAB inh: less growth of phage-infected E. coli with AddAB; E. coli expressing H. pylori AddAB, absorbance growth; inhibition, % at 11.9 µM; actives 0.29% (n = 330,000); AID 435030; in the data active = inhibition above about 12%;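 note: 0% = vehicle wells of infected cells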
E coli growth-1: reduces bacterial viability in AddAB counter-screen; inhibition, % at 11.9 µM; actives 0.27% (n = 330,000); E. coli V3065 growth, OD600 absorbance, 18 h;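 active = inhibition above the campaign's mean inhibition across all tested compounds plus 3 SD, cut at about 9.9% in these data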;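 note: uninfected addAB+ strain grown without phage in ampicillin broth; 0% = DMSO wells and 100% = ciprofloxacin 0.95 µg/ml wells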
E coli growth-2: E. coli growth inhibition; Escherichia coli growth, OD600, 23 h; stronger effect = lower value; OD600 absorbance (concentration not given with the values); actives 0.21% (n = 330,000);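 active = OD600 absorbance below the run mean of sample wells minus 3.6 SD, in any replicate, cut at about 0.56 in these data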
Tat export inh: E. coli Tat transport inhibition; E. coli MC4100 TorA-mCherry Tat export, fluorescence; inhibition, % at 10 µM; actives 0.036% (n = 340,000);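 active = mean replicate inhibition at least 50% and at least half of replicates individually reaching 50%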;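 note: exported cargo escapes ClpAP degradation while cytoplasmic cargo is degraded and loses fluorescence; 0% = median of neutral control wells and 100% = median of NaSCN control wells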
phage Ecoli inh: E. coli growth loss with phage present; actives 0.26% (n = 360,000); growth absorbance; AID 651602; inhibition, % at 11.9 µM; in the data active = inhibition above about 11%
RecBCD conf: confirmation: growth loss of phage-infected RecBCD+ E. coli (RecBCD inhibitor screen); shares compounds with phage Ecoli inh; E. coli V66 + T4 2- phage, growth OD; inhibition, % at 11.9 µM; actives 45% (n = 890); AID 651982;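 active = mean inhibition over triplicates exceeding the hit threshold derived in the original primary screen, cut at about 11% in these data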
Ecoli viability: counter-screen for RecBCD inhibitors: inhibitors of bacterial viability; shares compounds with phage Ecoli inh; E. coli viability, absorbance (OD) growth; inhibition, % at 11.9 µM; actives 29% (n = 890); in the data active = inhibition above about 20%;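 note: E. coli strain V66 grown with compound alone and no phage infection; 0% = bacteria with DMSO vehicle only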
AddAB phage OD: growth loss of phage-infected AddAB E. coli, RecBCD counter-screen; E. coli expressing H. pylori AddAB + T4 phage, OD growth; gene 2 mutant T4, recBCD-deleted host; actives 45% (n = 890); inhibition, % at 11.9 µM; AID 651984; shares compounds with phage Ecoli inh;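 active = mean inhibition above the solvent-only control wells' mean plus 3 SD, cut at about 22% in these data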;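 note: higher means less bacterial growth from phage killing when AddAB is blocked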
Starred values were filed as active, the others as inactive; / = not tested or not shown.

SMILES	AddAB inh	E coli growth-1	E coli growth-2	Tat export inh	phage Ecoli inh	RecBCD conf	Ecoli viability	AddAB phage OD
COc1ccc(CN2CCC(=O)N(C(CO)Cc3ccccc3)CC2)cc1OC (stereo unspecified)	/	/	0.68	/	/	/	/	/
O=C(Nc1ccc(Cl)c(C(F)(F)F)c1)c1ccco1	2	-1	0.62	6	2	/	/	/
O=C(/C=C/c1ccccc1)c1cc(Br)ccc(=O)c1O	9	10*	0.71	-10	27*	16*	22*	6
CN1CC2C3C(=O)N(Cc4ccccc4)C(=O)C3[C@](C)(C1=O)N2C(=O)c1ccc(C(C)(C)C)cc1 (stereo partly specified)	/	/	0.68	/	/	/	/	/
O=C1CC(c2nc3ccccc3[nH]2)CN1c1cccc(C(F)(F)F)c1 (stereo unspecified)	0	0	0.7	7	27*	2	1	0
CCOC(=O)c1c(N=CC2C(=O)CC(C)(C)CC2=O)sc(C)c1C	/	/	0.69	/	/	/	/	/
CN(C)c1ccc(NC(=O)Cn2cc3c(n2)CCCC3)cc1	0	-3	0.77	8	13*	0	-1	4
Nc1nc(N)nc(-c2ccc([N+](=O)[O-])o2)n1	/	/	0.51*	-8	103*	64*	89*	98*
O=C(O)CC1c2cc(C(F)(F)F)ccc2S(=O)(=O)N1Cc1ccccc1 (stereo unspecified)	/	/	0.67	/	/	/	/	/
CCOC(=O)c1c[nH]c2c([N+](=O)[O-])cc(OC)cc2c1=O	/	/	0.45*	-2	12*	6	10	44*
C=CCN=c1scc(-c2ccco2)n1/N=C/c1ccc(O)c(O)c1O	6	7	/	11	11*	6	7	3
Cc1cc(OC(F)F)ccc1NC(=O)Nc1ccc([N+](=O)[O-])cc1	11	9	0.54	-4	13*	5	8	12
CC[n+]1c(C)sc2c3ccsc3ccc21	-1	1	0.67	8	4	/	/	/
Cc1cc(NC(c2cccnc2)c2ccc3cccnc3c2O)no1 (stereo unspecified)	10	9	0.62	1	13*	2	5	7
Clc1ccc(C=NN2CCN(Cc3ccccc3)CC2)cc1	/	/	0.64	/	/	/	/	/
CC(C)C[C@H](NC(=O)N1CCCCCC1)C(=O)O	1	-1	0.67	-6	55*	1	0	-2
CC(=O)c1ccc(NC(=O)Nc2cccc(Cl)c2)cc1	6	10	0.51*	-9	11*	3	3	4
COC(=O)C1=C(C)N(Cc2ccccc2)C(=NCCc2c[nH]c3ccccc23)NC1c1cccc(C(F)(F)F)c1 (stereo unspecified)	/	/	0.65	/	/	/	/	/
C(=Cc1ccccc1)C=NNc1nc(N2CCCCC2)nc(N2CCCCC2)n1	/	/	0.7	/	/	/	/	/
COc1ccccc1NC(=S)NN=C(C)c1ccccn1	/	/	/	8	17*	14*	14	20
CC1OC2CC(=O)OC2C2=C1C(=O)c1c(O)cccc1C2=O (stereo unspecified)	/	/	/	/	14*	8	3	20
Cc1cc(C(O)c2ncc(-c3ccc(Oc4ccccc4)cc3)[nH]2)ccc1F (stereo unspecified)	/	/	/	/	11*	1	4	4
Cc1ccc(CNC(=O)CON=Cc2ccc3c(c2)OCO3)cc1	/	/	0.72	/	/	/	/	/
CCN(CC)c1ccc2cc(-c3nc4ccccc4[nH]3)c(=O)oc2c1	0	0	0.67	2	/	/	/	/
COc1cccc(-c2cnc(C(O)c3cc(F)cc(Cl)c3)[nH]2)c1 (stereo unspecified)	/	/	/	/	8	/	/	/
CCc1noc(C)c1C(=O)OCC(=O)Nc1ccc2c(c1)OCO2	2	-1	0.68	-4	12*	2	2	-1
Cc1cccc(C=Nn2c(C)nc3ccccc3c2=O)c1	/	/	0.65	/	/	/	/	/
COc1cc2nc(N(C)C)nc(N)c2cc1OC	1	-2	0.76	-4	0	/	/	/
Cc1ccc(C(=O)N2CCCC(CCC(=O)NCc3ccccc3F)C2)cn1 (stereo unspecified)	-2	-2	0.72	0	2	/	/	/
